Data taken from PubChem BioAssay.
Several values for one entry are separate records, joined by “and”; a condition that tells them apart may be missing. Equal values may be shown once. Activity calls are given as the source filed them. Unless noted, no stated cut-off is given here; in the data, active means inhibition above about 80%; inactive means the rest.

How the values were obtained:
[1] = viability rescue of complex I mutant cybrids, primary screen, cell-based, galactose medium, ATP luminescence (AID 1645843;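 active means z-score of at least 1.8 in each of two replicates, scored against plate mean and spread of sample wells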;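 further: positive z means more ATP and so rescue of galactose-driven cybrid death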); settings: complex I mutant cybrid cells, 72 h, stronger effect = higher value
[2] = phospholipid biosynthesis inhibitors in animal cells, primary screen, cell-based, LOPAC library, screen 4 (AID 1347384; call rule not given here); settings: phospholipid biosynthesis inhibition screen, at 10 µM
[3] = LFS_MB_1R medulloblastoma cell growth inhibition, synergistic combos for chromothripsis tumors, cisplatin or BGB combos (AID 1671452); settings: LFS_MB_1R medulloblastoma cells, stronger effect = higher value;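 further: cells exposed for 96 hours before readout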
[4] = CRL2098 osteosarcoma cell growth inhibition, synergistic combos for chromothripsis tumors, BGB or cisplatin IC20 combos (AID 1671454); settings: CRL2098 osteosarcoma cells, drug combinations, stronger effect = higher value;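 further: cells exposed for 96 h before readout; 0% = vehicle DMSO and 100% = killing by high DMSO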
[5] = HD-MB03 medulloblastoma cell growth inhibition, synergistic combos for chromothripsis tumors, BGB or cisplatin IC20 combos (AID 1671455; in the data active means inhibition above about 83%;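 further: 0% = vehicle DMSO and 100% = high DMSO as cytotoxic control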); settings: HD-MB03 medulloblastoma cells, stronger effect = higher value
[6] = UWB1.289 ovarian carcinoma cell growth inhibition, synergistic combos for chromothripsis tumors, BGB or cisplatin combos (AID 1671456); settings: UWB1.289 ovarian carcinoma cells, stronger effect = higher value;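 further: cells exposed to compound for four days; 0% = vehicle DMSO and 100% = killing by high DMSO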
[7] = LFS_MB_2R medulloblastoma cell growth inhibition, synergistic combos for chromothripsis tumors, cisplatin combos (AID 1671457); settings: LFS_MB_2R medulloblastoma cells, stronger effect = higher value;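 further: cells exposed to compound for four days before readout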
[8] = UWB1.289_BRCA1 ovarian cancer growth, cell-based, BGB or cisplatin combinations (AID 1671459); settings: UWB1.289 BRCA1 ovarian carcinoma, drug combinations, stronger effect = higher value
[9] = human astrocyte viability loss, single and combined drugs, cytotoxicity control for chromothriptic childhood tumor combination screen, cell-based, BGB or cisplatin IC20 combos (AID 1671460); settings: Human astrocytes, drug combinations, stronger effect = higher value;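 further: cells exposed to compounds for 96 hours before viability readout; 0% = vehicle and 100% = killing control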
[10] = circadian clock period modulators, cell-based, LOPAC library, luminescence reporter (AID 2774; call rule not given here;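 further: values are relative to mean of DMSO wells on each plate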); settings: circadian reporter cells, at 7 µM, actives lie on both sides
[11] = system: Hepatitis C virus NS3 helicase; assay: HCV NS3 helicase inhibitors, primary screen, biochemical, fluorescence polarization, LOPAC1280 library (AID 687035; in the data active means inhibition above about 37%); settings: Purified HCV NS3 helicase, Cy5-dT15 ssDNA binding fluorescence polarization; stronger effect = higher value; concentration not given here
[12] = Cy5 fluorescence quenching or enhancement artefacts, artefact control for HCV NS3 helicase inhibitor project, biochemical, LOPAC1280 (AID 687037; call rule not given here); settings: Cy5-DNA-NS3h complex fluorescence interference counterscreen
[13] = liver-stage malaria parasite growth inhibition, primary screen, cell-based, HepG2, luciferase luminescence, HepG2 viability (AID 624349; in the data active means parasite load remaining mostly below about 12%, no sharp cut-off; inactive means mostly above about 10%;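 further: 100% = mean of DMSO negative control wells on the same plate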); settings: P. berghei liver stage in HepG2, luciferase luminescence, concentration not given here; parasite load remaining: stronger effect = lower value; viability: measured here: HepG2 viability without parasites
[14] = target: NAD(+) hydrolase SARM1 (Homo sapiens) (UniProt Q6SZW1); assay: SARM1 TIR NADase inhibitors, cell lysate, NAD-Glo luminescence (AID 1508614;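 active means compound whose remaining NAD level is above about 45 nM, limit read from the data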); settings: SAM-TIR HEK293T lysate NADase, at 1 µM, stronger effect = higher value
Chain of NAD(+) hydrolase SARM1 (Homo sapiens) (Q6SZW1 whole entry, looked up, the tested form may be a part): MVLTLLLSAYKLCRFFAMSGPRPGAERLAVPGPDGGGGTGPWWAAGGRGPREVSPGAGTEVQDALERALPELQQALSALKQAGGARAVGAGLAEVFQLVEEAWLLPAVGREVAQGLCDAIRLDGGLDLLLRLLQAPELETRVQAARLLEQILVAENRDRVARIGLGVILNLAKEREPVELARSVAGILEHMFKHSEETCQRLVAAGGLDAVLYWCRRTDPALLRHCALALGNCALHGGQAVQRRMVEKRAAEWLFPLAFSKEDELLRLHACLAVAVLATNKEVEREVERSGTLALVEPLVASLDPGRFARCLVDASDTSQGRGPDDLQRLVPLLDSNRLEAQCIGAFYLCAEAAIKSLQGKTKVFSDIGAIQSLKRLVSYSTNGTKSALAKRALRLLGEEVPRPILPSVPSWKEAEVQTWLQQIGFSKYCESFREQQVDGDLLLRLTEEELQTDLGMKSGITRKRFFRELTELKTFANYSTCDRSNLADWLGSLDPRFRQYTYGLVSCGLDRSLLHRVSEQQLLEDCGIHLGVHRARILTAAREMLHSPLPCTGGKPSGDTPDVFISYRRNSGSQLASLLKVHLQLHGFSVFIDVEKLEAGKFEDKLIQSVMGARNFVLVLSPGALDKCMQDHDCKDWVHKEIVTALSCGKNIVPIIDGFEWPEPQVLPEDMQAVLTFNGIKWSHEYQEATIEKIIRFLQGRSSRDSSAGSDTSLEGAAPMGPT

[15] = target: Mitogen-activated protein kinase 7 (Homo sapiens) (UniProt Q13164); assay: ERK5 transactivation activators in reporter cells, primary screen, cell-based, HTS (AID 1508626;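 active means luciferase signal above three times the same-plate solvent-only control wells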;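 further: luciferase driven by Gal4-ERK5 fusion binding five Gal4 sites before minimal TATA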); settings: HeLa Gal4-ERK5 transactivation, 18 h, at 5 µM, stronger effect = higher value
Chain of Mitogen-activated protein kinase 7 (Homo sapiens) (Q13164 whole entry, looked up, the tested form may be a part): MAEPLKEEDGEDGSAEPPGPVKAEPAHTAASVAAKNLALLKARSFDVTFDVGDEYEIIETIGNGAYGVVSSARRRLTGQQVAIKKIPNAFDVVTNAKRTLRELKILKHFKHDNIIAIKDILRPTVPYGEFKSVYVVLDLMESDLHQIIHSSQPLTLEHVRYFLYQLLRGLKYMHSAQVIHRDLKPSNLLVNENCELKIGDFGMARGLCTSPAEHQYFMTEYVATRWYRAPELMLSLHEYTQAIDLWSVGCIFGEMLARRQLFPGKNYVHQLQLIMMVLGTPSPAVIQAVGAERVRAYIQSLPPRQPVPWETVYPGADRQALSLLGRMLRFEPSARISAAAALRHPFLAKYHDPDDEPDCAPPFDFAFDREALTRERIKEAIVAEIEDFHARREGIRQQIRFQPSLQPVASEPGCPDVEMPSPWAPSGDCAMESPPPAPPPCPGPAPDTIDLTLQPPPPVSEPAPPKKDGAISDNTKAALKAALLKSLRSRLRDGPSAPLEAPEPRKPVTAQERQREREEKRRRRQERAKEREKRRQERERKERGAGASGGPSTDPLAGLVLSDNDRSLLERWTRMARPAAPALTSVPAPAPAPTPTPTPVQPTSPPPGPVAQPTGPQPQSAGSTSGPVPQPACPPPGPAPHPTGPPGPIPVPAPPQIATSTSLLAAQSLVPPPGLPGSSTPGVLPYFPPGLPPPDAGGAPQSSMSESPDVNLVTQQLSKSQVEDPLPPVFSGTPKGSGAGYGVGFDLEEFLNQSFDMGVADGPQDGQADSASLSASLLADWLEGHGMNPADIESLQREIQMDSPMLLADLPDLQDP

[16] = kinase inhibitors against Plasmodium liver-stage infection, cell-based, known kinase inhibitor set, luminescence, hepatoma host viability (AID 624392; call rule not given here;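 further: infected cells incubated roughly two days before readout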); settings: Plasmodium liver stage in hepatoma cells, luciferase luminescence, concentration not given here; liver cell % of control: measured here: host liver cell viability; parasite % of control: stronger effect = lower value
[17] = measured here: combination with BGB IC40, at 0.05 µM
[18] = measured here: combination with cisplatin, at 0.5 µM
[19] = measured here: combination with cisplatin, at 5 µM
[20] = measured here: combination with BGB at IC20, at 0.5 µM
[21] = measured here: combination with cisplatin at IC20, at 0.5 µM
[22] = measured here: combo with BGB at IC20, at 0.5 µM
[23] = measured here: combo with cisplatin at IC20, at 0.5 µM
[24] = measured here: inhibition with BGB combination, at 0.05 µM
[25] = measured here: inhibition with cisplatin combination, at 0.05 µM
[26] = BGB combination, concentration series, at 5 µM
[27] = cisplatin combination, concentration series, at 5 µM
[28] = measured here: combo with BGB IC20, at 0.5 µM
[29] = measured here: combo with cisplatin IC20, at 0.5 µM

## O=C1C(CCC(O)c2ccc(F)cc2)C(c2ccc(O)cc2)N1c1ccc(F)cc1 (configuration not stated)
[1]
  z-score: -0.345 (inactive)

## O=C(NOC[C@H](O)CO)c1ccc(F)c(F)c1Nc1ccc(I)cc1F
[2]
  outcome: inactive

## CNCc1ccc(-c2[nH]c3cc(F)cc4c3c2CCNC4=O)cc1
[3]; at 0.5 µM
  inhibition: -10.6% (inactive) and -7.69% (inactive)
[3]; [17]
  inhibition: -6.36% and 4.87%
[3]; [18]
  inhibition: 19.1% and -25%
[3]; [19]
  inhibition: -18.5% and -25.3%
[4]; at 0.5 µM
  inhibition: -36.2% (inactive) and -5.02% (inactive)
[4]; [20]
  inhibition: -29.2% and -1.4%
[4]; [21]
  inhibition: -44.8% and 9.17%
[5]; at 0.5 µM
  inhibition: -4.75% (inactive) and 7.82% (inactive)
[5]; [22]
  inhibition: -19.4% and -2.99%
[5]; [23]
  inhibition: -1.52% and 19.2%
[6]; at 0.5 µM
  inhibition: 3.38% (inactive) and 18.2% (inactive)
[6]; [24]
  inhibition: -7.35% and 1.55%
[6]; [25]
  inhibition: -18.2% and 33.2%
[7]; at 0.5 µM
  inhibition: -21.7% (inactive) and 11% (inactive)
[7]; [18]
  inhibition: -36.4% and 1.09%
[7]; [19]
  inhibition: -18.9% and -8.07%
[8]; [26]
  inhibition: 7.87% and 16.2%
[8]; at 0.5 µM
  inhibition: 2.14% (inactive) and 11.2% (inactive)
[8]; [27]
  inhibition: 1.67% and 2.25%
[9]; at 0.5 µM
  inhibition: 5.22% (inactive) and 8.56% (inactive)
[9]; [28]
  inhibition: -3.65% and 3.02%
[9]; [29]
  inhibition: 2.06% and 7.11%

## O=c1c2ccccc2nc2n1CCc1c-2[nH]c2ccccc12
[10]
  period change: 0.11 h (inactive)
[11]
  inhibition: 2% (inactive)
[12]
  fluorescence ratio (interference): 1 (inactive)
[2]
  outcome: inactive
[1]
  z-score: 1.2 (inactive)

## CC(C)CN(C[C@@H](O)[C@H](Cc1ccccc1)NC(=O)O[C@H]1CCOC1)S(=O)(=O)c1ccc(N)cc1
[13]
  parasite load remaining: 15.6% (inactive)
  viability: 75.5%
[1]
  z-score: 0.4 (inactive)

## CCC(=O)OCC(=O)[C@@]1(OC(=O)CC)[C@@H](C)C[C@H]2[C@@H]3CCC4=CC(=O)C=C[C@]4(C)[C@@]3(F)[C@@H](O)C[C@@]21C
[14]
  remaining NAD: 10 nM (inactive)
[15]
  luciferase signal: 156 AU (inactive)

## CC(C)(C)OC(=O)Nc1ccc(-c2cc(C(=O)NCCCCCCC(=O)NO)no2)cc1
[3]; at 0.5 µM
  inhibition: -23.9% (inactive) and 0.63% (inactive)
[3]; [17]
  inhibition: -39.1% and -9.87%
[3]; [18]
  inhibition: -43.1% and 4.1%
[3]; [19]
  inhibition: 61.5% and 70.7%
[4]; at 0.5 µM
  inhibition: -72.5% (inactive) and -77.6% (inactive)
[4]; [20]
  inhibition: -95.4% and -52.6%
[4]; [21]
  inhibition: -69.5% and -63.5%
[5]; at 0.5 µM
  inhibition: 9.94% (inactive) and 21.1% (inactive)
[5]; [22]
  inhibition: 2.31% and 13%
[5]; [23]
  inhibition: 19.2% and 51.1%
[6]; at 0.5 µM
  inhibition: -1.75% (inactive) and 9.21% (inactive)
[6]; [24]
  inhibition: -25.1% and -31.2%
[6]; [25]
  inhibition: -18.4% and -19.7%
[7]; at 0.5 µM
  inhibition: -15% (inactive) and -8.72% (inactive)
[7]; [18]
  inhibition: -1.56% and 8.91%
[7]; [19]
  inhibition: 69.3% and 57.6%
[8]; [26]
  inhibition: 81.5% and 72.3%
[8]; at 0.5 µM
  inhibition: -3.45% (inactive) and 2.97% (inactive)
[8]; [27]
  inhibition: 90.6% and 89.6%
[9]; at 0.5 µM
  inhibition: 10.3% (inactive) and 12.5% (inactive)
[9]; [28]
  inhibition: 8.87% and 11.7%
[9]; [29]
  inhibition: 7.42% and 16.9%

## Nc1nc(OCc2ccccc2)c2[nH]cnc2n1
[10]
  period change: -0.35 h (inactive)
[11]
  inhibition: -2% (inactive)
[12]
  fluorescence ratio (interference): 0.9 (inactive)
[2]
  outcome: inactive
[1]
  z-score: -0.125 (inactive)

## CO[C@H]1/C=C/O[C@@]2(C)Oc3c(C)c(O)c4c(O)c(c(/C=N\N5CCN(C6CCCC6)CC5)c(O)c4c3C2=O)NC(=O)/C(C)=C\C=C\[C@H](C)[C@H](O)[C@@H](C)[C@@H](O)[C@@H](C)[C@H](OC(C)=O)[C@@H]1C
[3]; at 0.5 µM
  inhibition: -26.5% (inactive)
[3]; [17]
  inhibition: 5.18%
[3]; [18]
  inhibition: -21.5%
[3]; [19]
  inhibition: -13.2%
[4]; at 0.5 µM
  inhibition: -17.9% (inactive)
[4]; [20]
  inhibition: -42.5%
[4]; [21]
  inhibition: -28.1%
[5]; at 0.5 µM
  inhibition: -12% (inactive)
[5]; [22]
  inhibition: -9.84%
[5]; [23]
  inhibition: -22%
[6]; at 0.5 µM
  inhibition: 0.22% (inactive)
[6]; [24]
  inhibition: -17.7%
[6]; [25]
  inhibition: -11.8%
[7]; at 0.5 µM
  inhibition: -7.15% (inactive)
[7]; [18]
  inhibition: -29.8%
[7]; [19]
  inhibition: -34%
[8]; [26]
  inhibition: 4.16%
[8]; at 0.5 µM
  inhibition: -5.57% (inactive)
[8]; [27]
  inhibition: 10.5%
[9]; at 0.5 µM
  inhibition: -10.7% (inactive)
[9]; [28]
  inhibition: -21%
[9]; [29]
  inhibition: -11%

## COc1cc(C(=O)NC2CCN(C)CC2)ccc1Nc1ncc2c(n1)N(C1CCCC1)CCC(=O)N2C(C)C
[16]
  liver cell % of control: 99.8%
  parasite % of control: 139% (inactive)

## CN(C)Cc1ccc(-c2nc3cccc4c3n2CCNC4=O)cc1
[3]; at 0.5 µM
  inhibition: -21.9% (inactive) and -12.8% (inactive)
[3]; [17]
  inhibition: -8.61% and -31.3%
[3]; [18]
  inhibition: -36.5% and -4.44%
[3]; [19]
  inhibition: -20.1% and -27.3%
[4]; at 0.5 µM
  inhibition: -12.7% (inactive) and -34.7% (inactive)
[4]; [20]
  inhibition: 3.27% and -18.3%
[4]; [21]
  inhibition: -10.7% and -61.5%
[5]; at 0.5 µM
  inhibition: -4.1% (inactive) and -8.91% (inactive)
[5]; [22]
  inhibition: -6.79% and -18.1%
[5]; [23]
  inhibition: -1.2% and -11.2%
[6]; at 0.5 µM
  inhibition: 2.77% (inactive) and -2.19% (inactive)
[6]; [24]
  inhibition: -14.3% and 1.91%
[6]; [25]
  inhibition: -5.64% and -29.4%
[7]; at 0.5 µM
  inhibition: -22.3% (inactive) and -21% (inactive)
[7]; [18]
  inhibition: -26.3% and -32%
[7]; [19]
  inhibition: -30.5% and -31.6%
[8]; [26]
  inhibition: 7.25% and 16.2%
[8]; at 0.5 µM
  inhibition: 0.7% (inactive) and -0.32% (inactive)
[8]; [27]
  inhibition: 5.02% and -8.46%
[9]; at 0.5 µM
  inhibition: 3.46% (inactive) and 6.94% (inactive)
[9]; [28]
  inhibition: 2.28% and -1.45%
[9]; [29]
  inhibition: 8.6% and 1.46%
